# Assay outcomes (PubChem BioAssay)
# ugtP null kill = kills S. aureus RN4220 lacking UgtP | growth inhibition, % (test concentration not listed) | hit rate 0.54% among 330,000 | S. aureus RN4220 ugtP deletion, OD600 growth, 16 h | AID 1259309; in the data active = growth inhibition above about 68%;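 note: plate controls were untreated wells for no effect and antibiotic for full effect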
# PrP 5UTR inh = suppresses PrP 5' UTR mRNA reporter expression; cell-based PrP 5' UTR mRNA reporter, plate reader; inhibition, % (concentration not given with the values); hit rate 0.35% among 340,000; in the data active = inhibition above about 52%; note: 0 = median of the neutral control wells
# Sa RN4220 lethal = kills Staphylococcus aureus RN4220; S. aureus RN4220 growth, OD600, 16 h; inhibition, % (concentration not given with the values); hit rate 0.33% among 330,000; AID 1259311; in the data active = inhibition above about 85%;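 note: plate controls were untreated cells for no effect and reference antibiotic for full effect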
# BJeLR lethal = BJeLR cell viability loss | inhibition, % (concentration not given with the values) | hit rate 0.17% among 300,000 | BJeLR (HRASV12) viability, CellTiter-Glo ATP luminescence, 48 h; in the data active = inhibition above about 50%; inconclusive = no clear call, values can overlap the other calls
# Yp Topo-I inh = inhibitors of Yersinia pestis topoisomerase I; Y. pestis Topo-I cleavage product accumulation, plate reader; activity, % at 10 µM; hit rate 0.064% among 360,000; AID 504884; in the data active = activity above about 50%, passing the limit was not always enough; inconclusive = no clear call, values can overlap the other calls
# PfHsp40 yeast = restores yeast growth despite PfHsp40 toxicity; S. cerevisiae expressing PfHsp40, growth rescue, ATP luminescence; growth rescue, % at 12.5 µM; hit rate 0.68% among 340,000; AID 504582; in the data active = growth rescue above about 28%, passing the limit was not always enough; inconclusive = no clear call, values can overlap the other calls;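 note: yeast W303a lacking pdr1 and pdr3 grown in galactose medium; growth measured after three days at 30 °C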
# PrP UTR cherry = prion 5' UTR mRNA inhibition, cherry-pick retest. shares compounds with PrP 5UTR inh. cell-based prion protein 5' UTR reporter, plate reader. inhibition, % at 2.5 µM. hit rate 48% among 1,100; in the data active = inhibition above about 54%; inconclusive = no clear call, values can overlap the other calls
# Starred values were filed as active, the others as inactive; ? = inconclusive; . = no result given; ! = a repeat was not active. Shown are actives, neighbours in structure and some others; about 1.4% of the full set was active somewhere.
SMILES,ugtP null kill,PrP 5UTR inh,Sa RN4220 lethal,BJeLR lethal,Yp Topo-I inh,PfHsp40 yeast,PrP UTR cherry
COc1ccc(NC(=O)N(C)CC2Oc3c(NS(=O)(=O)c4cccs4)cccc3C(=O)N(C(C)CO)CC2C)cc1 (stereo not drawn),-1,.,4,.,.,.,.
Cc1ccccc1CSc1nnc([C@@H]2CCCN2)o1,-1,74*,-1,0,0,0,4
Cc1nn(-c2ccccc2)c(C)c1/C=N/NC(=O)c1cc(-c2cccs2)[nH]n1,.,68*,.,39,8,2,78*
CCCS(=O)(=O)c1cnc(C2COc3ccccc3O2)nc1N (stereo not drawn),3,86*,1,20,7,-3,83*
COc1ccc(-n2c(/C=C/c3ccc(O)cc3)nc3ccccc3c2=O)cc1,18,3,-10,-11,0,0,.
COc1ccc(Cl)cc1C(=O)OCC(=O)Nc1cccnc1Cl,10,-4,6,.,6,-1,.
CN(C)S(=O)(=O)c1ccc2c(c1)nc(CCC(=O)NCC1CCCCC1)n2C,2,-27,0,2,6,0,.
Cc1ccc(C(=O)Cc2ccccc2)c(O)c1,6,-56,3,.,-2,-2,.
CCCCN(C(=O)c1ccc(Cl)cc1)C1CC2CCC(C1)N2C (stereo not drawn),12,72*,4,-5,-7,-1,-14
COC(=O)[C@@]1(Cc2ccc(OC)cc2)C2c3cc(C(=O)N4CCCC4)n(CCn4cc([N+](=O)[O-])nc4C)c3CC2CN1C(=O)c1ccccc1 (stereo partly drawn),-2,.,7,.,.,.,.
O=C(NCc1nc2ccccc2[nH]1)c1ccc([N+](=O)[O-])cc1,1,74*,5,1,-15,2,-26
COCCCN=C1NN=C(c2cc(C)n(Cc3ccco3)c2C)CS1,-3,68*,2,60*,6,-1,82*
CCC1=NN(C(=O)c2ccc(C)cc2)C(O)(c2ccc(Br)cc2)C1 (stereo not drawn),-7,-15,0,1,5,1,.
Cc1cc(C)nc(Sc2ncnc(N)c2[N+](=O)[O-])n1,2,56*,4,4,-6,-2,-1
CC(=O)N1CCN(C(=O)c2cc(C)nc3ccccc23)CC1,7,-14,4,4,-10,0,.
COc1ccc(/C=C2\COc3ccccc3C2=O)c(OC)c1,9,-20,6,-3,16,6,.
COc1cccc(CNC(=O)c2ccc3c(c2)N(C)CCS3)c1OC,17,59*,17,-5,12,1,-30
C#CCOCCOCCOCCNc1nc(N2CCN(C(=O)C(Cc3ccc(O)cc3)n3cc(C(N)CC(C)C)nn3)CC2)nc(N2CCN(C(=O)C(C(C)CC)n3cc(C(N)CC(C)C)nn3)CC2)n1 (stereo not drawn),0,.,0,.,.,.,.
CCC1(OC(=O)CN)C(=O)OCc2c1cc1n(c2=O)Cc2cc3ccccc3nc2-1 (stereo not drawn),3,83*,4,90*,4,2,88*
CCCCCn1c2c(c(=N)c3ccccc31)CCC2,5,-22,3,2,0,-1,.
Cc1ccccc1Cn1cccc1C=C1C(=N)N2C=CSC2=NC1=O,-12,.,2,.,.,.,.
COc1cc(/C=C2\COC/C(=C\c3cc(OC)c(OC)c(OC)c3)C2=O)cc(OC)c1OC,-2,89*,1,41,-2,1,97*
Cn1c(=O)oc2cc(S(=O)(=O)N3CCC(C(=O)N4CC=C(c5ccccc5)CC4)CC3)ccc21,15,61*,6,.,-3,0,-5
CN(C(=O)COC(=O)c1ccc(Cl)nc1)C1CCS(=O)(=O)C1 (stereo not drawn),-2,68*,0,8,-4,-1,-20
COCc1ccccc1C1=CC(=O)CC(c2ccc(OC)cc2)C1 (stereo not drawn),2,.,10,.,.,.,.
SMILES,ugtP null kill,PrP 5UTR inh,Sa RN4220 lethal,BJeLR lethal,Yp Topo-I inh,PfHsp40 yeast,PrP UTR cherry
O=C(NC1CC1)C1=CC(C2CCCCC2)CC(OCc2ccc(CO)cc2)O1 (stereo not drawn),2,.,7,.,.,.,.
Cc1cc(C2=NNC(=NC3CC3)SC2)c(C)n1Cc1ccco1,-5,88*,3,.,8,0,87*
CC(=O)OC1(C)CC(C)C(=O)C(C(O)CC2CC(=O)NC(=O)C2)C1 (stereo not drawn),.,63*,.,.,-5,12,96*
O=C(NCc1ccccn1)c1ccc(Cn2c(=S)[nH]c3ccc(Br)cc3c2=O)cc1,-1,71*,6,0,2,0,-6
Cc1ccc(-c2n[nH]c(=S)n2/N=C/c2ccc(C)s2)cc1,.,66*,.,-3,11,-2,8
COC(=O)C1CCC(=O)N1C(c1ccc(OC)cc1)c1cc(OC)c(OC)c(OC)c1 (stereo not drawn),.,56*,.,.,-5,-1,89*
Oc1c(Br)cc(C=NNc2ccc(Cl)nn2)cc1Br,18,.,7,.,.,.,.
c1ccc(C(Nc2cccnc2)c2ccccc2)cc1,.,71*,.,.,8,1,-13
COc1ccc([N+](=O)[O-])cc1NC(=S)Nc1ccccc1,-3,-13,7,0,-10,0,.
CCN1C(=O)c2cccc3c(S(=O)(=O)Nc4ccccc4)ccc1c23,-8,-30,10,-1,19,0,.
Cc1cccc(Nc2ncnc(N)c2[N+](=O)[O-])n1,5,-21,1,-1,4,1,.
COc1ccc(S(=O)(=O)N2c3cc(Cl)ccc3Oc3nc4ccccc4nc32)cc1,-5,71*,-3,74*,-3,0,88*
CC(=O)/C(N=Nc1cccc(C(F)(F)F)c1)=C(\C)O,2,-11,6,6,-1,1,.
N=c1ccn2c(n1)O[C@H]1[C@@H](CO)[C@H](O)O[C@H]12,.,52*,.,.,-8,-1,38
CC(=O)NCCc1ccc(C(=O)COC(=O)C2CCCCC2)cc1,-1,72*,-3,.,2,3,34
CCOC1OC(C(=O)N2CCOCC2)=CC(C2CCCCC2)C1CCCO (stereo not drawn),1,.,7,.,.,.,.
C/C(=N\NC(N)=O)c1ccccc1,.,72*,.,0,-11,-1,-7
COCCN1C(=O)NC(CCc2ccccc2)C(C(=O)OC)C1C (stereo not drawn),-2,.,3,.,.,.,.
Cc1ccccc1C(=O)NNC(=O)C12CC3CC(CC(C3)C1)C2,11,88*,3,-10,3,1,-16
CCOc1ccc(N/C(SCc2cccc([N+](=O)[O-])c2)=C(/C#N)C(N)=O)cc1,9,-22,6,7,1,3,.
COC1=C(C)C(=O)C2=C(C1=O)C1C3CC4=C(C(=O)C(OC)=C(C)C4=O)C(CNC(=O)C(C)=O)N3C(C#N)C(C2)N1C (stereo not drawn),.,94*,.,.,-4,2,97*
COc1ccc(CN(CC(O)COCc2ccccc2)S(=O)(=O)c2ccccc2Br)cc1OC (stereo not drawn),-11,-24,7,.,32,0,.
CC(C)(S)[C@@H](N)C(=O)O,.,64*,.,.,1,1,10
CCC1CCCCN1C(=S)NC(=O)c1ccc(F)c(S(=O)(=O)N2CCOCC2)c1 (stereo not drawn),0,59*,3,2,1,0,5
